Results: the supplement of paper PMC5373622, “Screening for AMPA receptor auxiliary subunit specific modulators” (PLoS ONE, 2017)
A number with no mark means an inactive call.

tested on: GRIA2; assay: glutamate-evoked VSD slope (GluSlope), % of maximal glutamate response; higher = potentiation (PAM), active = hit call of the paper; details: 10 µM; glutamate: EC50 (3-4 uM); clone: A2R-stg (HEK293 GluA2flip(R) + stargazin)
Experimental: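 lower means inhibition (NAM); Primary voltage-sensitive dye (FLIPR Blue) screen on TetON HEK293 cells expressing GluA2flip(R) with stargazin (A2R-stg). Compound at 10 uM was preincubated for 290 s, then about EC50 glutamate (3-4 uM) was added; fluorescence was read on an FDSS at 1 Hz. GluSlope is expressed as % of the mean maximal-glutamate (1 mM) slope after vehicle subtraction. Hits deviated more than 3 SD from the plate EC50-glutamate wells. One well per compound.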

Row | SMILES | glutamate-evoked VSD slope
1 | Cc1ccc(-n2nc3c(c2-n2cccc2)CN(C(=O)c2cnccn2)C3)cc1C | 61.4%
2 | Cc1ccccc1OCC(=O)Nc1cc(C(=O)N2CCCC2)cn(C)c1=O | 58.2%
